Reference: PubChem BioAssay (Tox21)
Inconclusive results are not listed. Calls of active or inactive are those of the source. Unless noted, calls follow the shape of the dose curve; as a rule, active = well fitted curve in the direction sought with a large enough effect in the repeat runs; inconclusive = weak or mixed curves; inactive = no such curve, though single readings can be large; an effect the other way counts as inactive or inconclusive.

Key:
[1] = qHTS assay to identify small molecule agonists of the peroxisome proliferator-activated receptor delta (PPARd) signaling pathway - cell viability counter screen (AID 743211); also: % is scaled to controls: 0 for no effect and ±100 for the full control effect; nearly all actives have a fitted effect of over 55% in size
In short: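 Counter screen for cytotoxicity run in parallel with the PPARd reporter screen. Beta-lactamase reporter HEK293H cells exposed to compounds 17 h; ATP-based CellTiter-Glo luminescence quantified viability.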

[2] = biological target: Peroxisome proliferator-activated receptor delta (Homo sapiens) (UniProt Q03181); assay: qHTS assay to identify small molecule agonists of the peroxisome proliferator-activated receptor delta (PPARd) signaling pathway (AID 743212; calls by dose curve; also: % is scaled to controls: 0 for no effect and ±100 for the full control effect)
In short: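 HEK293H PPARd-bla cells; 5 h preincubation 37 C/5% CO2; compound (DMSO) 37 C; LiveBLAzer B/G FRET substrate 2 h RT; fluorescence intensity.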

[3] = qHTS assay to identify small molecule antagonists of the peroxisome proliferator-activated receptor delta (PPARd) signaling pathway - cell viability counter screen (AID 743213); also: % is scaled to controls: 0 for no effect and ±100 for the full control effect; nearly all actives have a fitted effect of over 50% in size
In short: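 PPARd-bla HEK293H cells (3000/well) got compound plus 300 nM L165041 agonist for 17 h at 37 C. Viability in the same wells came from CellTiter-Glo luminescence after 30 min at room temperature.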

[4] = biological target: Peroxisome proliferator-activated receptor delta (Homo sapiens) (UniProt Q03181); assay: qHTS assay to identify small molecule antagonists of the peroxisome proliferator-activated receptor delta (PPARd) signaling pathway (AID 743215; active = well fitted inhibition curve with a large enough effect in the signal ratio in the repeat runs, not every such curve was filed as active; the % refers to the signal ratio;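 also: cells stimulated with agonist L165041 at 300 nM final during compound exposure; series mostly up to about 62 µM; % is scaled to controls: 0 for no effect and ±100 for the full control effect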)
In short: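 Antagonist-mode beta-lactamase reporter screen: HEK293H cells with UAS-bla under PPARd control, stimulated by 300 nM L165041 (final) alongside test compound for 17 h at 37 C, then FRET fluorescence after 2 h substrate incubation.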

[5] = qHTS assay to identify small molecule agonists of the farnesoid-X-receptor (FXR) signaling pathway - cell viability counter screen (AID 743218); also: % is scaled to controls: 0 for no effect and ±100 for the full control effect; nearly all actives have a fitted effect of over 45% in size
In short: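 In GeneBLAzer FXR-UAS-bla HEK 293T cells, compounds act for 16 h at 37 C. Cell viability is then scored in the reporter wells by CellTiter-Glo, 30 min at RT, luminescence.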

[6] = qHTS assay to identify small molecule antagonists of the farnesoid-X-receptor (FXR) signaling pathway - cell viability counter screen (AID 743221; active = well fitted cell-killing curve with a large enough effect in the repeat runs, not every such curve was filed as active; also: % is scaled to controls: 0 for no effect and ±100 for the full control effect; nearly all actives have a fitted effect of over 50% in size)
In short: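 Multiplexed counter screen: viability of FXR-bla HEK 293T cells under agonist stimulation by chenodeoxycholic acid (50 uM, final) and test compound for 16 h at 37 C, measured by CellTiter-Glo luminescence in the reporter wells.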

[7] = biological target: Vitamin D3 receptor (Homo sapiens) (UniProt P11473); assay: qHTS assay to identify small molecule agonists of the vitamin D receptor (VDR) signaling pathway (AID 743222; calls by dose curve; also: % is scaled to controls: 0 for no effect and ±100 for the full control effect)
In short: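 Agonist activity measured in VDR-bla reporter cells. Exposure 16 h, 37C, 5% CO2; detection by B/G FRET substrate, 2 h RT.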

[8] = qHTS assay to identify small molecule agonists of the vitamin D receptor (VDR) signaling pathway - cell viability counter screen (AID 743224); also: series mostly up to about 63 µM; % is scaled to controls: 0 for no effect and ±100 for the full control effect; nearly all actives have a fitted effect of over 50% in size
In short: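 VDR-bla cell line, quantitative HTS format; 16 h compound incubation (37C, 5% CO2); ATP-based CellTiter-Glo luminescence measured in the reporter assay wells.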

[9] = qHTS assay to identify small molecule antagonists of the vitamin D receptor (VDR) signaling pathway - cell viability counter screen (AID 743225); also: % is scaled to controls: 0 for no effect and ±100 for the full control effect; nearly all actives have a fitted effect of over 50% in size
In short: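 HEK293T VDR-bla; cpd + 1a,25-(OH)2D3 3 nM final, 16 h 37C/5% CO2; B/G FRET substrate 2 h RT; then CellTiter-Glo 30 min RT, luminescence.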

[10] = qHTS assay to identify small molecule agonists of the NFkB signaling pathway (AID 1159509; active = well fitted curve in the direction sought with a large enough effect in the signal ratio in the repeat runs, not every such curve was filed as active; the % refers to the signal ratio; also: series mostly up to about 61 µM; % is scaled to controls: 0 for no effect and ±100 for the full control effect)
In short: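 NFkB-bla ME-180 cells carry a beta-lactamase reporter under an NF-kB response element. They were plated overnight, then exposed to compounds for 5 h at 37 C. Read-out is LiveBLAzer FRET after 1.5 hr at room temperature (405 nm excitation; 460/530 nm emission).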

[11] = qHTS assay to identify small molecule agonists of the NFkB signaling pathway - cell viability counter screen (AID 1159515; calls by dose curve; also: series mostly up to about 61 µM; % is scaled to controls: 0 for no effect and ±100 for the full control effect; nearly all actives have a fitted effect of over 55% in size)
In short: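 Viability in NFkB-bla ME-180 cells was measured by CellTiter-Glo luminescence, 30 min room temperature, in wells already treated 5 hr with compounds and read for reporter FRET.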

[12] = qHTS assay to identify small molecule agonists of the endoplasmic reticulum stress response signaling pathway (AID 1159516; active = well fitted activation curve with a large enough effect in the signal ratio in the repeat runs, not every such curve was filed as active; the % refers to the signal ratio; also: % is scaled to controls: 0 for no effect and ±100 for the full control effect)
In short: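 ER stress element reporter (bla) in HeLa. 1,500 cells/well, overnight attachment; 5 hr compound; 2 hr RT substrate; dual-emission fluorescence.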

[13] = biological target: Nuclear receptor ROR-gamma (Homo sapiens) (UniProt P51449); assay: qHTS assay to identify small molecule antagonists of the retinoid-related orphan receptor gamma (ROR-gamma) signaling pathway (AID 1159521)
In short: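 Cells were plated, rested 4 h at 37 C, exposed to compounds for 2 h, then given 1 uM final doxycycline hyclate to induce RORγ expression. After 16 h, ONE-Glo luminescence from the ROR response element reporter was measured.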

[14] = qHTS assay to identify small molecule agonists of the AP-1 signaling pathway - cell viability counter screen (AID 1159525; calls by dose curve; also: nearly all actives have a fitted effect of over 55% in size)
In short: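 Luminescent ATP readout (Cell Titer Glo, 30 min RT), normalised to DMSO and tetra n-octyl ammonium bromide controls. Cells were ME-180 AP-1-bla in 0.5% dialyzed FBS Opti-MEM, with a 5 h, 37 °C compound exposure.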

[15] = qHTS assay to identify small molecule agonists of the AP-1 signaling pathway (AID 1159526; calls by dose curve; also: % is scaled to controls: 0 for no effect and ±100 for the full control effect)
[16] = biological target: Bile acid receptor (Homo sapiens) (UniProt Q96RI1); assay: qHTS assay to identify small molecule antagonists of the farnesoid-X-receptor (FXR) signaling pathway (AID 743217; active = well fitted inhibition curve with a large enough effect in the signal ratio in the repeat runs, not every such curve was filed as active; the % refers to the signal ratio; also: % is scaled to controls: 0 for no effect and ±100 for the full control effect)
In short: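 Beta-lactamase reporter under UAS control in HEK 293T cells; compound exposure 16 h at 37 °C in the presence of chenodeoxycholic acid (50 uM final); signal from B/G FRET substrate after 2 h at room temperature.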

[17] = biological target: Bile acid receptor (Homo sapiens) (UniProt Q96RI1); assay: qHTS assay to identify small molecule agonists of the farnesoid-X-receptor (FXR) signaling pathway (AID 743220; active = well fitted activation curve with a large enough effect in the signal ratio in the repeat runs, not every such curve was filed as active; the % refers to the signal ratio; also: % is scaled to controls: 0 for no effect and ±100 for the full control effect)
In short: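 Beta-lactamase reporter under UAS control in GeneBLAzer FXR HEK 293T cells (5000/well) measured with LiveBLAzer FRET substrate after 2 h at room temperature. Compound exposure lasted 16 h at 37C.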

[18] = qHTS assay to identify small molecule antagonists of the retinoid-related orphan receptor gamma (ROR-gamma) signaling pathway - cell viability counter screen (AID 1159520)
In short: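 Cytotoxicity was read from cellular ATP (CellTiter-Glo luminescence) after 16 hr at 37 C with 1 uM doxycycline induction. The inducer was added 2 hr after compound transfer to Tet-on ROR gamma CHO cells.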

[19] = qHTS assay to identify small molecule agonists of the endoplasmic reticulum stress response signaling pathway - cell viability counter screen (AID 1159517; calls by dose curve)
In short: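 HeLa cells carrying an ESRE-driven beta-lactamase reporter receive compound for 5 hr at 37 C. Cell viability is then gauged with CellTiter-Glo by luminescence, 30 min at room temperature.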

[20] = biological target: Vitamin D3 receptor (Homo sapiens) (UniProt P11473); assay: qHTS assay to identify small molecule antagonists of the vitamin D receptor (VDR) signaling pathway (AID 743223; active = well fitted inhibition curve with a large enough effect in the signal ratio in the repeat runs, not every such curve was filed as active; the % refers to the signal ratio; also: % is scaled to controls: 0 for no effect and ±100 for the full control effect)
In short: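 Cells carrying a VDR-driven beta-lactamase reporter (VDR-bla) were co-treated with compound and 3 nM final 1alpha,25-dihydroxyvitamin D3 for 16 h at 37C; reporter activity was measured as FRET substrate fluorescence after 2 h at room temperature.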

Sequence of Peroxisome proliferator-activated receptor delta (Homo sapiens) (Q03181 whole entry, looked up): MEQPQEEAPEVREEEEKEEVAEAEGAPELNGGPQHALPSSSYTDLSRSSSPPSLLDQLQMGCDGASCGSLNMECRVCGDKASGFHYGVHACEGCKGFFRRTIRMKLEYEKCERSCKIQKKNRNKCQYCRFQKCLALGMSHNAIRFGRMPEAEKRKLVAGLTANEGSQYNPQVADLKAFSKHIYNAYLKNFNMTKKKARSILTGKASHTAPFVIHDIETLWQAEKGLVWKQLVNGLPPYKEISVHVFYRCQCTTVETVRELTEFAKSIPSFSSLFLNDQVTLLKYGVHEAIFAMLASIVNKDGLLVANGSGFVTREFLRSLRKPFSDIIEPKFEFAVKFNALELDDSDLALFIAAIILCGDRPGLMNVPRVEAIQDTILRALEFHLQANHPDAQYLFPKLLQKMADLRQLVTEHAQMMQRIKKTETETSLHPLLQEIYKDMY
Sequence of Vitamin D3 receptor (Homo sapiens) (P11473 whole entry, looked up): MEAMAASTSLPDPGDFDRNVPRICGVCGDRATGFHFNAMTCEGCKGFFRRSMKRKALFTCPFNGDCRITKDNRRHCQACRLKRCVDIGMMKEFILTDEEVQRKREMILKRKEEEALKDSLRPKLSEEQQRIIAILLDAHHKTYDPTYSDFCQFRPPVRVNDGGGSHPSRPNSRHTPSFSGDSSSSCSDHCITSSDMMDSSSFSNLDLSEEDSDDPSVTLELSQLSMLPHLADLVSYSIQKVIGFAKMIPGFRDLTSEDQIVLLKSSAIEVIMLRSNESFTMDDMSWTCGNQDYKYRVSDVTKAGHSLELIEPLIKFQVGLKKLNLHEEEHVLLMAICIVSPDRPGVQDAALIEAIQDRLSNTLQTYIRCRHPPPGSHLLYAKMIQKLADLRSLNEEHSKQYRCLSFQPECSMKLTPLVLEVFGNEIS
Sequence of Bile acid receptor (Homo sapiens) (Q96RI1 whole entry, looked up): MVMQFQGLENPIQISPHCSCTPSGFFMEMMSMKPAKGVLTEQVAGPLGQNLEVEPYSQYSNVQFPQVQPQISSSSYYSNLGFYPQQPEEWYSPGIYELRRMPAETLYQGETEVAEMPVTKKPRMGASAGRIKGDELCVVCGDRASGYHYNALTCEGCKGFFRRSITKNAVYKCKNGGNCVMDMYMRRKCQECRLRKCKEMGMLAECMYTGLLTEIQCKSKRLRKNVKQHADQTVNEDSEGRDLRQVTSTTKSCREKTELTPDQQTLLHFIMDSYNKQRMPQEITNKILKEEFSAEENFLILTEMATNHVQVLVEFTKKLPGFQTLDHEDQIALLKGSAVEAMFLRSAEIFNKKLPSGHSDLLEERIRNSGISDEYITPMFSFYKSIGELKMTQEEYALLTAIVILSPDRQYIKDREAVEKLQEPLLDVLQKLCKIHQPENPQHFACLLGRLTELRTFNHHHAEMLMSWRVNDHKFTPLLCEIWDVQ

CCCCCC(C)O (stereo unspecified)
inactive: outcome [1] | outcome [2] | outcome [3] | outcome [4] | outcome [5] | outcome [6] | outcome [7] | outcome [8] | outcome [9] | outcome [10] | outcome [11] | outcome [12] | outcome [13] | outcome [14] | outcome [15]

CC(=O)O[C@H]1C[C@@H]2CC[C@@]1(C)C2(C)C
inactive: outcome [1] | outcome [3] | outcome [16] | outcome [17] | outcome [6] | outcome [7] | outcome [9] | outcome [10] | outcome [11] | outcome [12] | outcome [18] | outcome [13] | outcome [14] | outcome [15]

COC(=O)CCCCC(CCSS/C(CCO)=C(\C)N(C=O)Cc1cnc(C)nc1N)SC(C)=O (stereo unspecified)
inactive: outcome [1] | outcome [2] | outcome [3] | outcome [4] | outcome [16] | outcome [5] | outcome [17] | outcome [6] | outcome [8] | outcome [9] | outcome [10] | outcome [11] | outcome [12] | outcome [18] | outcome [13] | outcome [14] | outcome [15]

CCOCCOCC
inactive: outcome [1] | outcome [2] | outcome [3] | outcome [4] | outcome [16] | outcome [5] | outcome [17] | outcome [6] | outcome [7] | outcome [8] | outcome [9] | outcome [11] | outcome [12] | outcome [19] | outcome [18] | outcome [13] | outcome [14] | outcome [15]

CC(C)NCC(O)c1ccc2ccccc2c1 (stereo unspecified)
inactive: outcome [1] | outcome [2] | outcome [3] | outcome [4] | outcome [5] | outcome [6] | outcome [7] | outcome [20] | outcome [8] | outcome [9] | outcome [10] | outcome [11] | outcome [12] | outcome [18] | outcome [13] | outcome [14] | outcome [15]

CC(C)OC(=O)OCOP(=O)(CO[C@H](C)Cn1cnc2c(N)ncnc21)OCOC(=O)OC(C)C
inactive: outcome [1] | outcome [2] | outcome [3] | outcome [4] | outcome [5] | outcome [6] | outcome [7] | outcome [20] | outcome [8] | outcome [9] | outcome [10] | outcome [11] | outcome [12] | outcome [18] | outcome [13] | outcome [14] | outcome [15]

CN(C)CCN(C)CCO
inactive: outcome [1] | outcome [3] | outcome [16] | outcome [5] | outcome [17] | outcome [6] | outcome [20] | outcome [8] | outcome [9] | outcome [10] | outcome [11] | outcome [12] | outcome [13] | outcome [14] | outcome [15]

O=C(O)CCCCCC(=O)O
inactive: outcome [1] | outcome [2] | outcome [3] | outcome [4] | outcome [5] | outcome [6] | outcome [7] | outcome [20] | outcome [8] | outcome [9] | outcome [10] | outcome [11] | outcome [12] | outcome [18] | outcome [13] | outcome [14] | outcome [15]

CC(C)c1ccc(C=O)cc1
inactive: outcome [1] | outcome [2] | outcome [3] | outcome [4] | outcome [6] | outcome [7] | outcome [8] | outcome [9] | outcome [10] | outcome [11] | outcome [12] | outcome [13] | outcome [14] | outcome [15]

Cc1ccc(C)c([N+](=O)[O-])c1
inactive: outcome [1] | outcome [2] | outcome [3] | outcome [4] | outcome [5] | outcome [7] | outcome [20] | outcome [8] | outcome [9] | outcome [10] | outcome [11] | outcome [12] | outcome [18] | outcome [13] | outcome [14] | outcome [15]

O=C(O)CSCC(=O)NC1CCSC1=O (stereo unspecified)
inactive: outcome [1] | outcome [2] | outcome [3] | outcome [4] | outcome [16] | outcome [5] | outcome [17] | outcome [6] | outcome [8] | outcome [9] | outcome [11] | outcome [12] | outcome [19] | outcome [18] | outcome [13] | outcome [14] | outcome [15]

N[C@@H](Cc1ccc(O)cc1)C(=O)O
inactive: activity change, negative = cytotoxicity [1] 3.38% [at 13.2 µM] | activity change, negative = inhibition [20] 1.57% [at 6.95 µM] | viability change, negative = cytotoxic [9] 7.41% [at 6.95 µM] | activation [10] -0.279% [at 6.95 µM] | activity, negative = cytotoxic [11] 9.74% [at 6.95 µM] | activation [12] -0.0263% [at 6.95 µM] | activity, negative = cytotoxicity [18] 1.78% [at 8.39 µM] | activity change, negative = inhibition [13] 1.55% [at 8.39 µM] | viability change, negative = cytotoxic [14] 1.17% [at 6.97 µM] | activation [15] -1.16% [at 6.97 µM]

CCCCCCCCCCCCCCC(=O)NC(CO)CCCCCCCCCCCCCC (stereo unspecified)
inactive: outcome [1] | outcome [2] | outcome [16] | outcome [5] | outcome [17] | outcome [6] | outcome [7] | outcome [20] | outcome [8] | outcome [9] | outcome [10] | outcome [11] | outcome [12] | outcome [18] | outcome [13] | outcome [14] | outcome [15]

O=C(CCCCC(=O)Nc1c(I)cc(I)c(C(=O)O)c1I)Nc1c(I)cc(I)c(C(=O)O)c1I
inactive: outcome [1] | outcome [2] | outcome [3] | outcome [4] | outcome [5] | outcome [6] | outcome [8] | outcome [9] | outcome [10] | outcome [11] | outcome [12] | outcome [13] | outcome [14] | outcome [15]

CN1CCOC(c2ccccc2)c2ccccc2C1 (stereo unspecified)
inactive: outcome [1] | outcome [2] | outcome [3] | outcome [4] | outcome [16] | outcome [5] | outcome [17] | outcome [6] | outcome [8] | outcome [9] | outcome [11] | outcome [12] | outcome [19] | outcome [18] | outcome [13] | outcome [14] | outcome [15]

Cc1c(NC(=O)c2cccnc2)c(=O)n(-c2ccccc2)n1C
inactive: outcome [1] | outcome [2] | outcome [3] | outcome [4] | outcome [16] | outcome [17] | outcome [7] | outcome [20] | outcome [8] | outcome [9] | outcome [10] | outcome [11] | outcome [12] | outcome [13] | outcome [14] | outcome [15]
